# uPA surface inh: blocks generation of uPA at the cell surface | cell surface uPA generation assay, qHTS | Potency, µM (highest dose often 38.3 µM), for inactives: top-dose activity change, negative = inhibition, hits mostly inhibitors | hit rate 0.31% among 330,000 | AID 540303; active = well fitted inhibition curve with a large enough effect; inconclusive = small, poorly fitted or top-dose-only effect; inactive = no such curve, though single readings can be large or run the other way; tested in mouse RAW 264.7 cells; note: potency is the fitted concentration of half-maximal effect; % is set by controls: 0 for no effect and ±100 for the full control effect; nearly all actives have a fitted effect of over 55% in size
# GLP1R cytotox: cytotoxicity counter-screen for GLP-1 receptor inverse agonists | Potency, µM (doses to about 38.3 µM), for the others: at the top dose activity change, negative = inhibition, actives largely listed as inhibitors | hit rate 0.13% among 410,000 | HEK293 cAMP-luciferase reporter cells, luminescence, 24 h;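 note: loss of luciferase light is scored as toxicity; potency is the fitted concentration of half-maximal effect; % is set by controls: 0 for no effect and ±100 for the full control effect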
#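 1536-well qHTS counterscreen of the MLSMR; 200 cells/uL, 12 h pre-incubation, 23 nL cpd, 24 h at 37 deg C 5% CO2, luciferase detection reagent, 12 min RT, luminescence. Inhibition = undesired.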
# CCT modulator: cytosolic chaperonin activity modulation | activity change, % (no concentration beside the values), hits read low | hit rate 0.3% among 360,000 | purified chaperonin ATPase assay, HTRF ADP detection, 30 min; in the data active = activity change below about -30%; note: % is set by controls: 0 for no effect and ±100 for the full control effect
#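 TRiC at 40 or 20 nM final (batch-dependent) in 30 mM Tris pH 7.4, 100 mM KCl, 5 mM MgCl2, 1 mM DTT, with compound at single 76 uM and 10 uM ATP, 30 min at 37 deg C. ADP detected by HTRF Transcreener, 665/615 ratio.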
# Mm-Cpn inhibitor: inhibitors of Methanococcus maripaludis chaperonin TRiC (MmCpn). AID 504842. purified Mm-Cpn ATPase, ADP Transcreener TR-FRET. hit rate 0.031% among 330,000. Potency, µM (doses to about 76.9 µM), for inactives: top-dose activity, negative = inhibition, usual class: inhibitors; note: potency is the fitted concentration of half-maximal effect; % is set by controls: 0 for no effect and ±100 for the full control effect; nearly all actives have a fitted effect of over 80% in size
#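 Compound-treated chaperonin, 25 nM final, turns over 10 uM ATP at 37°C for 30 min following a 10 min preincubation; ADP generated competes with ADP-d2 for Eu-cryptate antibody, lowering FRET.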
# GLP-1R agonist: GLP-1 receptor (human) agonism. P43220. HEK293 GLP-1R CRE-luciferase, luminescence, 4-6 h; cells express a hypersensitive GLP-1R form. Potency, µM (series often up to 45.6 µM), without a hit: at the highest dose activation, most hits filed as activators. hit rate 0.007% among 380,000. AID 624172; note: potency is the fitted concentration of half-maximal effect; % of control where 0% means no effect
# Target sequence (P43220 whole entry, looked up): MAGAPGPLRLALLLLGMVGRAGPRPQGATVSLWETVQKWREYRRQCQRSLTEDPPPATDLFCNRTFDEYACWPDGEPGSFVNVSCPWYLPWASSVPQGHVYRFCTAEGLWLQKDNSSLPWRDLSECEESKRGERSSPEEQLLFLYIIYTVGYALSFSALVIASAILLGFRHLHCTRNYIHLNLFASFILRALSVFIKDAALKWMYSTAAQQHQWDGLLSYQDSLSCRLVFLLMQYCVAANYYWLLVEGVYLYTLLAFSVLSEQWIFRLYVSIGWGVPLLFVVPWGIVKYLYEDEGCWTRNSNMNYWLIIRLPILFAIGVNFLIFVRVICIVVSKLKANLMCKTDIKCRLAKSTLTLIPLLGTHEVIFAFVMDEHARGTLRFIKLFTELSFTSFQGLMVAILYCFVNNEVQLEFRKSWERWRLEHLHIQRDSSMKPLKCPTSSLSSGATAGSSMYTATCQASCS
# GLP-1R inv ag: inverse agonists of human GLP-1 receptor. Potency, µM (series often up to 38.3 µM), inactives show at the top dose activity change, negative = inhibition, most hits filed as inhibitors. P43220. HEK293 GLP-1R CRE-luciferase, luminescence, 24 h; GLP-1R form is constitutively active. AID 624417. hit rate 1.6% among 410,000; note: potency is the fitted concentration of half-maximal effect; % is set by controls: 0 for no effect and ±100 for the full control effect; nearly all actives have a fitted effect of over 55% in size
#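 Inverse agonists were sought by their lowering of basal cAMP reporter luciferase output in HEK293 cells stably carrying constitutively active human GLP-1R, after 24 h compound treatment.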
# * = called active by the depositor; ? = inconclusive; . = no result shown; [ ] = remark or other dose. The list is not random: actives were taken first. Their share in the collection is about 2.2%. Unless noted, calls come from the whole dose curve; as a rule, active = well fitted curve in the direction sought with a large enough effect; inconclusive = small, poorly fitted or top-dose-only effect, or another doubt; inactive = no such curve, though single readings can be large; an effect the other way counts as inactive or inconclusive.
SMILES,uPA surface inh,GLP1R cytotox,CCT modulator,Mm-Cpn inhibitor,GLP-1R agonist,GLP-1R inv ag
CC[C@]12CCCN3CCc4c(n(c5ccccc45)C(=O)C1)[C@@H]32,3.2µM*,-9%,0,-3%,-3%,?
CN(C)c1ncnc2c1ncn2C1OC(CO)C(O)C1O (centres undefined),-13%,-21%,-2,0%,-9%,71%
O=c1c2cc(NC(=S)N3CCCC3)ccc2nc2n1CCCCC2,0%,3%,0,0%,4%,-3%
O=C(C[C@H]1C[C@H](C(=O)N2CCCCC2)[C@@]2(CCc3ccccc3)c3[nH]c4cc(-c5ccco5)ccc4c3CCN2C1=O)NCc1ccco1,?,-7%,1,-7%,-2%,8.9µM*
O=C(Nc1nc(-c2ccc(S(=O)(=O)N3CCCCCC3)cc2)cs1)c1ccccc1,2%,3%,3,35µM*,-17%,0%
CCN(CC)c1nn2c(=O)c(C(=O)NCc3cccc(OC)c3OC)cnc2s1,.,0%,.,.,.,12%
CCCn1c(Oc2ccccc2)nc2c1c(=O)n(C)c(=O)n2C,5%,16%,-3,2%,1%,11%
Cc1ccc(CNC(=O)C2CCN(c3ncnc4c3nc3n4CCCCC3)CC2)cc1,.,-2%,.,.,.,3%
CCc1ccc(-n2nc(C)c3c(C(=O)Nc4ccc(Cl)cc4)cc(C)nc32)cc1,.,4%,.,.,.,-13%
C[C@]12c3[nH]c4ccc(Cl)cc4c3CCN1C(=O)[C@@H](CC(=O)NCC13CC4CC(CC(C4)C1)C3)C[C@@H]2C(=O)N1CCOCC1,?,-9%,-3,0%,2%,10µM*
COc1ccc2c(-c3ccc(OCCN4CCCCC4)cc3)c(-c3ccccc3OC)sc2c1,?,3%,0,-28%,10%,?
Cc1ccc(OCC(=O)OC2=C(C(=O)c3ccccc3)N(C)S(=O)(=O)c3ccccc32)cc1,.,0%,.,.,.,-17%
CN(CC(=O)NC(=O)NCc1ccccc1)Cc1ccc(Cl)cc1,-5%,-2%,1,-12%,8%,?
O=[N+]([O-])c1ccc(CSc2nnc(Cc3ccccc3)n2-c2ccc(F)cc2)cc1,7%,-26%,-2,0%,23%,10µM*
CC1CCN(S(=O)(=O)c2cc(C(=O)Nc3ccc(Br)cc3F)n(C)c2)CC1,.,?,.,.,-1%,?
CCOC(=O)c1c(C)c(C)n(Cc2cccc(OC)c2OC)c1C,6%,10%,-3,0%,10%,?
CCOC(=O)C1(CCOc2ccccc2)CCN(Cc2nccn2CC)CC1,-2%,?,-1,1%,20%,10µM*
CCOC(=O)c1nnc2c(-c3ccc(Cl)cc3)c(C)nn2c1N,.,6%,.,.,0%,-2%
CCOC(=O)C1=C(CNCCc2ccc(Cl)cc2)NC(=O)NC1c1cccc([N+](=O)[O-])c1 (centres undefined),5%,-7%,1,3%,11%,10µM*
CC(C)(C)OC(=O)N1CCC[C@H]1c1nnc(SCc2c(F)cccc2Cl)o1,3%,-12%,-3,0%,15%,8.9µM*
Cc1cccc(C(=O)N[C@H](C(=O)Nc2nc3ccccc3[nH]2)C(C)C)c1,2.8µM*,?,0,-4%,13%,?
CC(C)(C)OC(=O)N(CCc1ccccc1)Cc1ccccc1OCc1cccc(NC(=O)C2CCCC2)c1,-17%,4%,1,.,-3%,2.8µM*
OCCN(CCO)c1ccc2ccccc2c1,5%,-4%,1,-12%,1%,-26%
COC(=O)C=CC(=NNc1ccccc1)c1ccccc1,-2%,-8%,-3,.,?,7.9µM*
COc1ccc(N2CCN(C(=O)Cn3nc(Cc4cccnc4)c4ccccc4c3=O)CC2)cc1,.,4%,.,.,.,6%
SMILES,uPA surface inh,GLP1R cytotox,CCT modulator,Mm-Cpn inhibitor,GLP-1R agonist,GLP-1R inv ag
O=C(CN1CCN(CC(=O)Nc2ccccc2F)CC1)Nc1cccc(F)c1,0%,-8%,-2,0%,7%,8%
CNC(=S)N=Nc1c(O)[nH]c2ccccc12,-3%,11µM*,-6,-3%,2%,-3%
Cc1cccc(C(=O)Nc2nnc(S(=O)(=O)N3c4ccccc4CC3C)s2)c1 (centres undefined),.,-12%,.,.,.,?
COc1ccc(-c2cc(=O)c3ccccc3o2)cc1,?,9%,-46*,-8%,22%,16%
CC(C(=O)NCCCc1ccccc1)n1cccc1C(=O)c1ccccc1 (centres undefined),5%,-8%,-2,2%,13%,11µM*
O=[N+]([O-])c1ccc(Cl)cc1NCc1cccnc1,-4%,-3%,-2,.,22%,5.6µM*
CCOC(=O)c1cc(-c2ccccc2)n(CC(=O)NC2CCC(C)CC2)c1C (centres undefined),.,3%,.,.,.,-6%
COc1ccc(/C=N/Nc2ccccc2)cc1Cn1nc(C)c([N+](=O)[O-])c1C,4%,-28%,-2,0%,-2%,4µM*
Cc1ccc(CNc2oc(-c3ccco3)nc2S(=O)(=O)c2ccccc2)cc1,3%,-6%,1,-5%,10%,10µM*
Cc1ccc(NC(=O)CC2Nc3cc(C)c(C)cc3NC2=O)c(C)c1 (centres undefined),.,2%,.,.,.,12%
COc1cc2sc(-c3ccccc3OC)c(-c3ccc(OCCN4CCOCC4)cc3)c2cc1OC,?,-1%,2,45µM*,19%,?
CCOc1ccc(OCC)c(NS(=O)(=O)c2c(C(=O)N3CCCCCC3)c(C)n(C)c2C)c1,.,-3%,.,.,.,7%
O=C(Nc1cccc(C(=O)N2CCCC2)c1)C1CCCC1,8%,-3%,1,.,-2%,13%
Cc1ccc(C(=O)Nc2nc(C(C)(C)C)cs2)s1,-5%,16%,2,0%,3%,?
Cc1ccc(CC(=O)NCc2nc(-c3cccc(C)c3)no2)cc1,.,2%,.,.,.,-58%
Cc1ccc(OCc2nc(-c3ccc(C(=O)NCCc4ccc(Cl)cc4)cc3)oc2C)cc1,.,0%,.,.,.,4%
COCCNC(=O)c1ccc2c3n(nc2c1)-c1ccccc1CO3,4µM*,6%,0,0%,1%,-5%

# Compound activity deposited in PubChem BioAssay by National Center for Advancing Translational Sciences (NCATS).
